{"source": "PubChem BioAssay", "key": {"[1]": {"experiment": "circadian clock period modulators, cell-based, LOPAC library, luminescence reporter (AID 2774; call rule not given here)", "conditions": "circadian reporter cells, at 7 µM, actives lie on both sides"}, "[2]": {"experiment": "hESC survival regulators, cell-based (AID 493140; call rule not given here;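 note: cells exposed to compounds for four days before counting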)", "conditions": "human embryonic stem cell survival screen; stronger effect = higher value"}, "[3]": {"experiment": "liver-stage malaria parasite growth inhibition, primary screen, cell-based, HepG2, luciferase luminescence, HepG2 viability (AID 624349; in the data active = parasite load remaining mostly below about 12%, no sharp cut-off; inactive = mostly above about 10%;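 note: 100% = mean of DMSO negative control wells on the same plate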)", "conditions": "P. berghei liver stage in HepG2, luciferase luminescence, concentration not given here; parasite load remaining: stronger effect = lower value; viability: measured here: HepG2 viability without parasites"}, "[4]": {"system": "Hepatitis C virus NS3 helicase", "experiment": "HCV NS3 helicase inhibitors, primary screen, biochemical, fluorescence polarization, LOPAC1280 library (AID 687035; in the data active = inhibition above about 37%)", "conditions": "Purified HCV NS3 helicase, Cy5-dT15 ssDNA binding fluorescence polarization; stronger effect = higher value; concentration not given here"}, "[5]": {"experiment": "Cy5 fluorescence quenching or enhancement artefacts, artefact control for HCV NS3 helicase inhibitor project, biochemical, LOPAC1280 (AID 687037; call rule not given here)", "conditions": "Cy5-DNA-NS3h complex fluorescence interference counterscreen"}, "[6]": {"experiment": "sensitizers of A549 cells to miR-34 induction, primary screen, imaging, A549 dox-inducible miR-34, nuclei and caspase counts (AID 1347080;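 active = compounds whose cell count with miR-34 switched on is under 0.7 times the count with it off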)", "conditions": "A549 miR-34 inducible, Hoechst nuclei count, 48 h"}, "[7]": {"experiment": "phospholipid biosynthesis inhibitors in animal cells, primary screen, cell-based, LOPAC library, screen 4 (AID 1347384; call rule not given here)", "conditions": "phospholipid biosynthesis inhibition screen, at 10 µM"}, "[8]": {"experiment": "survival rescue of mitochondrial mutant cells in low glucose, primary screen, MELAS cybrids, Rieske KO mouse fibroblasts, CellTiter-Glo (AID 1508586;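 active = mean z-score across replicates of 1.96 or higher in either the MELAS or the Rieske mutant cell line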;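 note: z relative to plate mean and SD of compound and empty wells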)"}, "[9]": {"experiment": "viability rescue of complex I mutant cybrids, primary screen, cell-based, galactose medium, ATP luminescence (AID 1645843;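 active = z-score of at least 1.8 in each of two replicates, scored against plate mean and spread of sample wells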;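 note: positive z means more ATP and so rescue of galactose-driven cybrid death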)", "conditions": "complex I mutant cybrid cells, 72 h, stronger effect = higher value"}, "[10]": {"experiment": "modifiers of HSF1 nuclear foci, imaging, Selleck Cancer Library (AID 1347162; in the data active = plate-normalised HSF1 focus index below about 0.46)", "conditions": "human cells, at 10 µM; SSMD: measured here: HSF1 foci SSMD mean; cell count: measured here: cell number; plate-normalised HSF1 focus index: stronger effect = lower value"}, "[11]": {"experiment": "ovarian cancer cell viability with rucaparib, profiling panel, oncology-focused library, rucaparib conditional (AID 1508598)", "conditions": "patient-derived ovarian cancer cells, CellTiter-Glo viability, 144 h, stronger effect = lower value"}, "[12]": {"experiment": "inhibitors of Cryptococcus chitosan production, flow cytometry, Cibacron Brilliant Red staining (AID 1347148; call rule not given here;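 note: compound exposure lasted three days at 37 degrees C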)", "conditions": "Cryptococcus neoformans chitosan, stronger effect = lower value; at 10 µM unless noted"}, "[13]": {"conditions": "stronger effect = lower value, cell number ratio, induced over uninduced"}, "[14]": {"conditions": "measured here: relative caspase fold change +Dox/-Dox"}, "[15]": {"conditions": "measured here: total cells with miR-34 induction, stronger effect = lower value"}, "[16]": {"conditions": "measured here: total cells without miR-34 induction"}, "[17]": {"conditions": "MELAS cybrid survival, CellTiter-Glo 48 h, stronger effect = higher value"}, "[18]": {"conditions": "Rieske KO mouse fibroblast survival, CellTiter-Glo 72 h"}}, "note": "“And” between values parts separate entries of the source, which are not always exact repeats. Equal entries are not always repeated. The source made the active and inactive calls.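 Rule for the calls, unless noted: active = normalized viability below 100% at a tested concentration; inactive = the rest.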", "data": [{"compound": "NC(N)=NCc1cccc(I)c1", "values": [{"measurement": "period change", "setting": "[1]", "result": "0.01 h (inactive)"}, {"measurement": "survival", "setting": "[2]", "result": "4 (inactive)"}, {"measurement": "parasite load remaining", "setting": "[3]", "result": "28.4% (inactive) and 43.8% (inactive)"}, {"measurement": "viability", "setting": "[3]", "result": "121% and 78.9%"}, {"measurement": "inhibition", "setting": "[4]", "result": "-5% (inactive)"}, {"measurement": "fluorescence ratio (interference)", "setting": "[5]", "result": "0.9 (inactive)"}, {"measurement": "fold change", "setting": "[6]; [13]", "result": "1.1 (inactive) and 0.739 (inactive)"}, {"measurement": "fold change", "setting": "[6]; [14]", "result": "0.666 and 1.95"}, {"measurement": "cell count", "setting": "[6]; [15]", "result": "8720 and 5880"}, {"measurement": "cell count", "setting": "[6]; [16]", "result": 7960}, {"measurement": "outcome", "setting": "[7]", "result": "inactive"}, {"measurement": "z-score", "setting": "[8]; [17]", "result": "-0.124 (inactive)"}, {"measurement": "z-score", "setting": "[8]; [18]", "result": -0.101}, {"measurement": "z-score", "setting": "[9]", "result": "-0.305 (inactive)"}]}, {"compound": "COc1ccc(C2=NC(c3ccc(Cl)cc3)C(c3ccc(Cl)cc3)N2C(=O)N2CCNC(=O)C2)c(OC(C)C)c1", "note": "(configuration not stated)", "values": [{"measurement": "fold change", "setting": "[6]; [13]", "result": "0.914 (inactive) and 0.912 (inactive) and 0.921 (inactive)"}, {"measurement": "fold change", "setting": "[6]; [14]", "result": "0.374 and 0.688 and 0.486"}, {"measurement": "cell count", "setting": "[6]; [15]", "result": "2920 and 2710 and 7580"}, {"measurement": "cell count", "setting": "[6]; [16]", "result": "3200 and 2970 and 8230"}, {"measurement": "SSMD", "setting": "[10]", "result": 2.83}, {"measurement": "cell count", "setting": "[10]", "result": 7540}, {"measurement": "plate-normalised HSF1 focus index", "setting": "[10]", "result": "1.18 (inactive)"}, {"measurement": "z-score", "setting": "[8]; [17]", "result": "0.254 (inactive) and -0.293 (inactive) and -0.371 (inactive)"}, {"measurement": "z-score", "setting": "[8]; [18]", "result": "0.0375 and 0.393 and 0.654"}, {"measurement": "viability", "setting": "[11]; at 0.000305 µM, OCI-C5x cells, with rucaparib 10 µM, 100% = cells with rucaparib alone", "result": "120% (inactive)"}, {"measurement": "viability", "setting": "[11]; at 0.000305 µM, OCI-C5x cells, without rucaparib", "result": "129% (inactive)"}, {"measurement": "viability", "setting": "[11]; at 0.000305 µM, OCI-P5x cells, with rucaparib 20 µM, 100% = cells with rucaparib alone", "result": "108% (inactive)"}, {"measurement": "viability", "setting": "[11]; at 0.000305 µM, OCI-P5x cells, without rucaparib", "result": "104% (inactive)"}, {"measurement": "viability", "setting": "[11]; at 0.00122 µM, OCI-C5x cells, with rucaparib 10 µM, 100% = cells with rucaparib alone", "result": "116% (inactive)"}, {"measurement": "viability", "setting": "[11]; at 0.00122 µM, OCI-C5x cells, without rucaparib", "result": "136% (inactive)"}, {"measurement": "viability", "setting": "[11]; at 0.00122 µM, OCI-P5x cells, with rucaparib 20 µM, 100% = cells with rucaparib alone", "result": "104% (inactive)"}, {"measurement": "viability", "setting": "[11]; at 0.00122 µM, OCI-P5x cells, without rucaparib", "result": "93.6% (active)"}, {"measurement": "viability", "setting": "[11]; at 0.00488 µM, OCI-C5x cells, with rucaparib 10 µM, 100% = cells with rucaparib alone", "result": "112% (inactive)"}, {"measurement": "viability", "setting": "[11]; at 0.00488 µM, OCI-C5x cells, without rucaparib", "result": "124% (inactive)"}, {"measurement": "viability", "setting": "[11]; at 0.00488 µM, OCI-P5x cells, with rucaparib 20 µM, 100% = cells with rucaparib alone", "result": "96.2% (active)"}, {"measurement": "viability", "setting": "[11]; at 0.00488 µM, OCI-P5x cells, without rucaparib", "result": "91.7% (active)"}, {"measurement": "viability", "setting": "[11]; at 0.0195 µM, OCI-C5x cells, with rucaparib 10 µM, 100% = cells with rucaparib alone", "result": "110% (inactive)"}, {"measurement": "viability", "setting": "[11]; at 0.0195 µM, OCI-C5x cells, without rucaparib", "result": "128% (inactive)"}, {"measurement": "viability", "setting": "[11]; at 0.0195 µM, OCI-P5x cells, with rucaparib 20 µM, 100% = cells with rucaparib alone", "result": "97% (active)"}, {"measurement": "viability", "setting": "[11]; at 0.0195 µM, OCI-P5x cells, without rucaparib", "result": "93.4% (active)"}, {"measurement": "viability", "setting": "[11]; at 0.0781 µM, OCI-C5x cells, with rucaparib 10 µM, 100% = cells with rucaparib alone", "result": "108% (inactive)"}, {"measurement": "viability", "setting": "[11]; at 0.0781 µM, OCI-C5x cells, without rucaparib", "result": "124% (inactive)"}, {"measurement": "viability", "setting": "[11]; at 0.0781 µM, OCI-P5x cells, with rucaparib 20 µM, 100% = cells with rucaparib alone", "result": "102% (inactive)"}, {"measurement": "viability", "setting": "[11]; at 0.0781 µM, OCI-P5x cells, without rucaparib", "result": "95.5% (active)"}, {"measurement": "viability", "setting": "[11]; at 0.313 µM, OCI-C5x cells, with rucaparib 10 µM, 100% = cells with rucaparib alone", "result": "113% (inactive)"}, {"measurement": "viability", "setting": "[11]; at 0.313 µM, OCI-C5x cells, without rucaparib", "result": "115% (inactive)"}, {"measurement": "viability", "setting": "[11]; at 0.313 µM, OCI-P5x cells, with rucaparib 20 µM, 100% = cells with rucaparib alone", "result": "97.6% (active)"}, {"measurement": "viability", "setting": "[11]; at 0.313 µM, OCI-P5x cells, without rucaparib", "result": "86.9% (active)"}, {"measurement": "viability", "setting": "[11]; at 1.25 µM, OCI-C5x cells, with rucaparib 10 µM, 100% = cells with rucaparib alone", "result": "103% (inactive)"}, {"measurement": "viability", "setting": "[11]; at 1.25 µM, OCI-C5x cells, without rucaparib", "result": "111% (inactive)"}, {"measurement": "viability", "setting": "[11]; at 1.25 µM, OCI-P5x cells, with rucaparib 20 µM, 100% = cells with rucaparib alone", "result": "91.3% (active)"}, {"measurement": "viability", "setting": "[11]; at 1.25 µM, OCI-P5x cells, without rucaparib", "result": "89.1% (active)"}, {"measurement": "viability", "setting": "[11]; at 5 µM, OCI-C5x cells, with rucaparib 10 µM, 100% = cells with rucaparib alone", "result": "109% (inactive)"}, {"measurement": "viability", "setting": "[11]; at 5 µM, OCI-C5x cells, without rucaparib", "result": "104% (inactive)"}, {"measurement": "viability", "setting": "[11]; at 5 µM, OCI-P5x cells, with rucaparib 20 µM, 100% = cells with rucaparib alone", "result": "82.1% (active)"}, {"measurement": "viability", "setting": "[11]; at 5 µM, OCI-P5x cells, without rucaparib", "result": "90.4% (active)"}]}, {"compound": "CCCCC[C@H](O)/C=C/[C@H]1C(=O)C[C@H](O)[C@@H]1C/C=C\\CCCC(=O)O", "values": [{"measurement": "survival", "setting": "[2]", "result": "96.1 (inactive)"}, {"measurement": "fold change", "setting": "[6]; [13]", "result": "0.966 (inactive) and 0.979 (inactive)"}, {"measurement": "fold change", "setting": "[6]; [14]", "result": "1.13 and 1.66"}, {"measurement": "cell count", "setting": "[6]; [15]", "result": "6220 and 5740"}, {"measurement": "cell count", "setting": "[6]; [16]", "result": "6440 and 5870"}, {"measurement": "fold fluorescence", "setting": "[12]", "result": "3.99 (inactive)"}]}, {"compound": "CNCCC(Oc1ccccc1C)c1ccccc1", "note": "(configuration not stated)", "values": [{"measurement": "period change", "setting": "[1]", "result": "0.255 h (inactive)"}, {"measurement": "inhibition", "setting": "[4]", "result": "-5% (inactive)"}, {"measurement": "fluorescence ratio (interference)", "setting": "[5]", "result": "0.9 (inactive)"}, {"measurement": "fold change", "setting": "[6]; [13]", "result": "1.03 (inactive) and 0.898 (inactive) and 0.925 (inactive)"}, {"measurement": "fold change", "setting": "[6]; [14]", "result": "1.24 and 2 and 2.24"}, {"measurement": "cell count", "setting": "[6]; [15]", "result": "9740 and 9090 and 9100"}, {"measurement": "cell count", "setting": "[6]; [16]", "result": "9500 and 10100 and 9850"}, {"measurement": "outcome", "setting": "[7]", "result": "inactive"}, {"measurement": "z-score", "setting": "[8]; [17]", "result": "-0.0629 (inactive)"}, {"measurement": "z-score", "setting": "[8]; [18]", "result": -0.0775}, {"measurement": "z-score", "setting": "[9]", "result": "-0.235 (inactive) and -0.28 (inactive)"}]}]}
